Unmarked numbers belong to inactive results. Active and inactive are the calls of the source. Calls follow the shape of the dose curve; as a rule, active = well fitted curve in the direction sought with a large enough effect; inconclusive = small, poorly fitted or top-dose-only effect, or effect the other way, or another doubt; inactive = no such curve, though single readings can be large or run the other way.

Experimental findings from PubChem BioAssay (NCATS) are described below.
Potency is read from the fitted curve at half-maximal effect.

A short description of the assay: qHTS of Nrf2 Activators: LOPAC Validation (AID 624149). As to activation: 0% is about no effect. The following applies: Nrf2/ARE reporter cell assay; series mostly up to 46.1 µM; activation: at the top concentration. The text has this:
Many diseases have some form of oxidative stress injury and ties to inflammation, causing a host of problems for the patient. The antioxidant response element (ARE) plays an important role in alleviating the harmful effects of oxidative stress. The antioxidant response element (ARE) is a transcriptional regulatory element involved in the activation of genes coding for a number of antioxidant proteins and detoxifying enzymes. These enzymes work in concert to protect tissues from oxidative insults and chemical toxicities in human hepatocytes and immune cells. The protective effects of ARE activation are primarily triggered through Nrf2 (NF-E2-related factor) binding to and activating AREs. It is known that Nrf2 controls the production of over 250 antioxidant and detoxification proteins (Hu et al., 2006), thereby protecting tissues by increasing cellular antioxidant content and suppressing inflammatory signaling pathways. The transcription factor Nrf2 is a central link between oxidative chemicals, such as phenolic antioxidants and electrophilic compounds, and the activation of ARE. Nrf2 levels are constitutively low as a consequence of its interaction with Keap1, which targets its degradation (Zipper and Mulcahy, 2002). Electrophiles react with key cysteine residues in Keap1, releasing Nrf2 and allowing its translocation to the nucleus. Once within the nucleus, Nrf2 complexes with coactivators such as p300, and binds to the AREs to induce gene transcription of cytoprotective enzymes, resulting in the prevention of toxicity. Activation of Nrf2 protects tissues by increasing cellular antioxidant content and suppressing inflammatory signaling pathways. Identifying novel and potent Nrf2 activators by using the AREc32 cell line to detect ARE activation by small molecules will lead to the identification and development of probes to study protective pathways in multiple tissues. These specific probes are essential to study the ARE pathway, and eventually to determine whether this pathway does activate genes that could protect against a host of diseases, including cardiovascular diseases, obesity, diabetes, Alzheimer's, and Parkinson's disease.
This project's aim is to identify novel and potent Nrf2 activators by using the AREc32 cell line to detect ARE activation by small molecules, which will lead to the identification and development of probes to study the ARE pathway.
NIH Chemical Genomics Center [NCGC]
NIH Molecular Libraries Probe Centers Network [MLPCN]
Assay Submitter (PI): Curtis Klaassen, University of Kansas Medical Center
5 uL of 1000 cells/well of AREc32_Fluc cells are seeded into 1536-well plate in OPTI-MEM medium with 5% FBS. The plates are incubated overnight at 37 deg C with 5% CO2. Then through pin tool transfer, 23 nL of compounds are added to each well before a 24 hr incubation at 37 deg C with 5% CO2. After the addition of 2.5 uL of Steady-Glo. the plates are kept at RT for 30 min, before they are read on the ViewLux
In general terms: qHTS replaces the single test concentration by a dilution series.
In the case of `CC(N)Cc1c[nH]c2ccc(OCc3cccs3)cc12` (stereo not given), the “activation” value is -1.23%. As to `CC(C)NP(=O)(NC(C)C)OP(=O)(NC(C)C)NC(C)C`, the “activation” value was -2%. Still for that read-out and setting: the value for `COc1ccc2c(c1)/C(=C/c1cnc[nH]1)C(=O)N2` was -0.698%; that for `CCCCCCC(C)(C)c1ccc([C@@H]2C[C@H](O)CC[C@H]2CCCO)c(O)c1` was -1.82%. Still for that read-out and setting: next, `CCCN(CCC)C1CCc2cccc(O)c2C1` (stereo not given): -1.62%; `C=CCN1C[C@@H](C)N([C@H](c2ccc(C(=O)N(CC)CC)cc2)c2cccc(OC)c2)C[C@@H]1C`: -1.88%. Still for that read-out and setting: the value for `C=CCN1CCC23c4c5ccc(O)c4O[C@H]2C(=O)CC[C@@]3(O)C1C5` (stereo not given in full) was -2.73%; that for `O=C1C=CC(=O)C=C1` was 0.546%. On to `C[C@@H]1O[C@@H](O[C@H]2C[C@@H](O)[C@]3(CO)[C@@H]4C(CC[C@]3(O)C2)[C@@]2(O)CC[C@H]([C@@H]3COC(=O)C3)[C@@]2(C)C[C@H]4O)[C@H](O)[C@H](O)[C@H]1O` (stereo not given in full), for which the “activation” value is -1.38%. Same read-out and setting: the value for `CN(N=O)c1cc(O)ccc1O` was 15.6%; that for `NCCc1c[nH]c2ccc(C(N)=O)cc12` was 0.498%. The same measure, in the same setting: next, `c1ccc2c(c1)[I+]c1ccccc1-2`: -1.82%; `CC(N)[C@H](O)c1ccc(O)c(O)c1` (stereo not given in full): -2.25%; `C[N+]1(C)CCOC(O)(c2ccc(-c3ccc(C4(O)C[N+](C)(C)CCO4)cc3)cc2)C1` (stereo not given): -1.83%. In the case of `NC(N)=NOCC[C@H](N)C(=O)O`, the “activation” value was 0.365%.

With `NC(N)=Nc1ccc2[nH]c3c(c2c1)C[C@@]1(O)[C@H]2Cc4ccc(O)c5c4[C@@]1(CCN2CC1CC1)[C@H]3O5`, the Potency was 2.91 µM (active).

For `CN1C2CCC1CC(OC(c1ccccc1)c1ccccc1N)C2` (stereo not given), the “activation” value is -1.95%. Same read-out and setting: next, `CCCN1CCC[C@@H](c2cccc(O)c2)C1`: -0.352%; `CN(C(=O)Cc1ccc(Cl)c(Cl)c1)C(CN1CCCC1)c1cccc(OCC(=O)O)c1` (stereo not given): -2.03%. Still for that read-out and setting: next, `CN1CCc2cc(O)cc3c2[C@H]1Cc1ccc(O)c(O)c1-3`: 5.59%. With `CCN1C[C@@]2(COC)C3[C@@H](OC)C4[C@@H]1C3([C@@H]1C[C@]3(O)[C@H](OC(=O)c5ccccc5)[C@@H]1[C@]4(OC(C)=O)[C@@H](O)[C@@H]3OC)[C@H](OC)C[C@H]2O`, the “activation” value is -2.08%. As for `N#C/C(=C/c1ccc(O)c(O)c1)C(N)=S`, the “activation” value was 1.57%. On the same count and under the same terms, the value for `NC(Cc1cc(O)c(O)cc1O)C(=O)O` (stereo not given) was -1.45%; that for `COc1ccc2c(c1)[C@@]13CCCC[C@H]1[C@@H](C2)NCC3` was 0.952%; that for `C[N+](C)(C)CC#CCN1CCCC1=O` was -1.65%. Same read-out and setting: the value for `C[N+]1(C)CCN(c2ccccc2)CC1` was -0.676%; that for `Cc1sc2ccccc2c1CC1=NCCN1` was -0.893%; that for `O=S1(=O)N(CCN2CC=C(c3c[nH]c4cc(F)ccc34)CC2)c2cccc3c2N1CCC3` was 5.89%. Still for that read-out and setting: next, `COc1ccc2[nH]c3c(c2c1)CCNC3`: -1.3%; `CC(N)Cc1c[nH]c2ccc(O)cc12` (stereo not given): -1.99%. Turning to `CC(C)[C@@]1(NC(=O)[C@@H]2C[C@@H]3c4cccc5[nH]cc(c45)C[C@H]3N(C)C2)O[C@@]2(O)[C@@H]3CCCN3C(=O)[C@H](Cc3ccccc3)N2C1=O`, the “activation” value was -1.15%. Same read-out and setting: the value for `CCCN(CCC)CCc1c[nH]c2ccc(C(N)=O)cc12` was 1.7%. As for `CN1CC[C@@]2(C)c3cc(OC(=O)Nc4ccccc4)ccc3N(C)[C@@H]12`, the “activation” value was -1.46%. Same read-out and setting: next, `COc1ccc2c(c1O)-c1cccc3c1[C@@H](C2)N(C)CC3`: -1.35%; `CCCN1CC[C@@H]2c3cc(O)ccc3CC[C@@H]21`: -0.787%. As to `CC(N)c1cccc(Cl)c1Cl` (stereo not given), the “activation” value was 0.708%. Still for that read-out and setting: next, `NC(Cc1ccc(N(CCCl)CCCl)cc1)C(=O)O` (stereo not given): 1.78%.

Take `NCCc1ccc(S(=O)(=O)F)cc1`: the “activation” value is -1.39%. The same measure, in the same setting: the value for `OC1CCCCC1N1CCC(c2ccccc2)CC1` (stereo not given) was 0.871%; that for `CCCN1CCc2cc(O)cc3c2[C@H]1Cc1ccc(O)c(O)c1-3` was 2.46%.
